Results: PubChem BioAssay (EPA / NIEHS)
Records with an inconclusive call do not appear. Activity calls are given as the source filed them. Rule for the calls, unless noted: active = hit-call score of the fitted dose curve at least 0.9, where 1 is the maximum; inactive = score below 0.9.

Legend:
[1] = ACEA_ER_80hr: ACEA Biosciences xCELLigence Real-Time Cell Analysis on Estrogen Receptor Agonism for Proliferation (AID 2282667; active = hit-call score of the fitted dose curve at least 0.9, where 1 is the maximum); conditions: T47D proliferation, impedance (xCELLigence), 80 h
In short: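 Estrogen-driven proliferation is captured as electrode impedance in T47D cells 80 h after compound addition. Test articles ran at 8 concentrations, 1:4 dilutions from 100 uM final, in two replicate plates.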

[2] = ATG_CRE_CIS: Attagene CIS-FACTORIAL HepG2 Assay for human cAMP Responsive Element (CRE) binding protein 3 (AID 2282926); conditions: HepG2 CRE cis-reporter, Attagene multiplexed mRNA; actives raise or lower the signal
In short: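 Transfected HepG2 were treated for 24 hours, then RNA was extracted and reporter cDNA amplified with sequence-specific primers. Labelled fragments were separated by capillary electrophoresis, and the CRE signal was fitted bidirectionally with DMSO as baseline.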

[3] = target: CCAAT/enhancer-binding protein beta (Homo sapiens) (UniProt P17676); assay: ATG_C_EBP_CIS: Attagene CIS-FACTORIAL HepG2 Assay for human CCAAT/Enhancer Binding Protein (C/EBP) beta (AID 2282927); conditions: HepG2 Attagene cis-factorial transcription factor reporter; actives raise or lower the signal
Chain of CCAAT/enhancer-binding protein beta (Homo sapiens) (P17676 whole entry, looked up, the tested form may be a part): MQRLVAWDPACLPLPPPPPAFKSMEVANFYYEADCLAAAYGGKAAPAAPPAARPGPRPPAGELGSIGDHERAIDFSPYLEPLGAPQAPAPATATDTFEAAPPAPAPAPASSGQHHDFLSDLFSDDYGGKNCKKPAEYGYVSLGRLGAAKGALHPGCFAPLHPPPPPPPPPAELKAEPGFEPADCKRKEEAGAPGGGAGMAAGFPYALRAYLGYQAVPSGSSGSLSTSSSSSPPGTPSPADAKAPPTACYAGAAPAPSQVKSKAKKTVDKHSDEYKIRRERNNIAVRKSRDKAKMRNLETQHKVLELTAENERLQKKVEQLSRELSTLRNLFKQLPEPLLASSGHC
In short: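 Endogenous C/EBPb-driven reporter transcripts measured in transfected human HepG2 cells at 24 h via RT-PCR and capillary electrophoresis of labelled fragments. Activity fitted in both directions relative to DMSO baseline.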

[4] = ATG_CMV_CIS: Attagene CIS-FACTORIAL HepG2 Assay for human CMV (Internal Marker) (AID 2282928); conditions: HepG2 CMV promoter reporter, transcription factor profiling; actives raise or lower the signal;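 note: endpoint acts as a background internal control marker rather than a target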
In short: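 Endogenous transcription factor activity read in HepG2 via transfected cis-promoter reporter units. After 24 h dosing, reporter mRNA measured by RT-PCR/capillary electrophoresis; gain or loss of signal fit relative to DMSO.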

[5] = ATG_DR4_LXR_CIS: Attagene CIS-FACTORIAL HepG2 Assay for human Liver X Receptor (LXR), DR4 submotif (AID 2282929); conditions: HepG2 Attagene DR4 cis-reporter, mRNA transcription; actives raise or lower the signal
In short: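 HepG2, transient MRTU transfection, cis-element (DR4) promoter; 24 h compound exposure; total RNA → oligo(dT) RT → PCR → 6-FAM primer extension → HpaI cut → CE. Gain/loss vs DMSO, bidirectional fit.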

[6] = target: Aryl hydrocarbon receptor (Homo sapiens) (UniProt P35869); assay: ATG_Ahr_CIS: Attagene CIS-FACTORIAL HepG2 Assay for human Aryl Hydrocarbon Receptor (Ahr) (AID 2282930); conditions: HepG2 AhR cis-factorial reporter transcription; actives raise or lower the signal
Chain of Aryl hydrocarbon receptor (Homo sapiens) (P35869 whole entry, looked up): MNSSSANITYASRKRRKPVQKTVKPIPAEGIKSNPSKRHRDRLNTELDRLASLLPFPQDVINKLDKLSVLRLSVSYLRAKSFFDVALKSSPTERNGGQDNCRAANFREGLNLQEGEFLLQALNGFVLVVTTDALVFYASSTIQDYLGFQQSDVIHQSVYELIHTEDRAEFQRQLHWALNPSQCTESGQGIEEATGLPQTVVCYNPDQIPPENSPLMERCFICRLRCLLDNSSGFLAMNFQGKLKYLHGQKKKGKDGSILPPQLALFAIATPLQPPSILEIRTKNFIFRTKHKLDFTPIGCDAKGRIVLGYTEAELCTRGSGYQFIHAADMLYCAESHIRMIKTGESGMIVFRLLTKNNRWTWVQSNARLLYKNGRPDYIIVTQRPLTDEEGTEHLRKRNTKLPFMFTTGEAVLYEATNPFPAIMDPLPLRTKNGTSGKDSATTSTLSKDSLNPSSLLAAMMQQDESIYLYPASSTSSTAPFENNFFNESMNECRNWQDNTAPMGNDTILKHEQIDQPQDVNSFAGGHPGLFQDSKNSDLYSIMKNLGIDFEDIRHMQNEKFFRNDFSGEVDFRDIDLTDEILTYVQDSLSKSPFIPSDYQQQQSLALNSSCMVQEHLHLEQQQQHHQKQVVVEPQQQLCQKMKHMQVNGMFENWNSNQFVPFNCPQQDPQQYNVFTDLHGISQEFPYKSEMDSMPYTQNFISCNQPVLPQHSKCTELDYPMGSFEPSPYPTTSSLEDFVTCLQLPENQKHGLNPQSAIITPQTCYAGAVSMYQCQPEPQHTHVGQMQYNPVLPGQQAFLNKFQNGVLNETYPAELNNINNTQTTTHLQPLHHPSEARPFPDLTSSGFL
In short: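 Reporter mRNA levels, quantified by RT-PCR and fluorescent capillary electrophoresis, reflect endogenous AhR transcriptional activity in HepG2 cells carrying transfected cis-promoter reporter constructs. Readout at 24 h post-dose; gain or loss fitted against DMSO baseline.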

[7] = ATG_AP_1_CIS: Attagene CIS-FACTORIAL HepG2 Assay for human Activator Protein 1 (AP-1) (AID 2282931); conditions: HepG2 Attagene cis-factorial AP-1 reporter mRNA; actives raise or lower the signal
In short: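 Transient MRTU transfection of HepG2 → 24 h chemical treatment → RNA isolation, RT-PCR, 6-FAM labelling, HpaI digest → capillary electrophoresis. Fit: bidirectional, DMSO negative control.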

[8] = ATG_BRE_CIS: Attagene CIS-FACTORIAL HepG2 Assay for human Bone Morphogenetic Protein (BMP) Response Element (BRE) (AID 2282933); conditions: HepG2 BMP response element reporter, Attagene transcription factor profiling; actives raise or lower the signal
In short: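 Gain- or loss-of-signal was derived by bidirectional fitting against DMSO controls. The signal came from reporter mRNA, measured by RT-PCR and capillary electrophoresis, in HepG2 cells transiently carrying multiple reporter units and dosed for 24 h.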

[9] = target: Retinoic acid receptor alpha (Homo sapiens) (UniProt P10276); assay: ATG_DR5_RAR_CIS: Attagene CIS-FACTORIAL HepG2 Assay for human Retinoic Acid Receptor Alpha (RARE), DR5 submotif (AID 2282934); conditions: HepG2 Attagene cis-factorial RARE DR5 reporter, mRNA; actives raise or lower the signal;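 for AC50: reporter responds to endogenous RAR alpha beta and gamma in HepG2 not RARA alone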
Chain of Retinoic acid receptor alpha (Homo sapiens) (P10276 whole entry, looked up): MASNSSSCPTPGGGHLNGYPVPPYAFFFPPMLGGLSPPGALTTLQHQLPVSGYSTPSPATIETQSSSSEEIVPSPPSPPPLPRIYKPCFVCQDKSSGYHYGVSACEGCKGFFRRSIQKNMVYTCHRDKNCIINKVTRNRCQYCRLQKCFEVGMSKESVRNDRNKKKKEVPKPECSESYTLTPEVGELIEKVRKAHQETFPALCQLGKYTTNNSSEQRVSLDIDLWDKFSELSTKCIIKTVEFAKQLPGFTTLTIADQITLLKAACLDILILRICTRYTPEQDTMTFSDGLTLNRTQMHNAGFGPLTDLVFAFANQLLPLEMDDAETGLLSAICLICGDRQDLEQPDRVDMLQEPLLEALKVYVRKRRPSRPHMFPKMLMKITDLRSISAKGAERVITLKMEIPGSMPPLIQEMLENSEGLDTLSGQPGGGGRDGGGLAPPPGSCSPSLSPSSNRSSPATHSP
In short: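 Reporter transcripts from a DR5-regulated unit, measured via RT-PCR plus capillary electrophoresis, reflect endogenous RAR activity in transiently transfected human HepG2 liver cells. Exposure lasted 24 h; gain or loss of signal scored against DMSO.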

[10] = target: Transcription factor E2F1 (Homo sapiens) (UniProt Q01094); assay: ATG_E2F_CIS: Attagene CIS-FACTORIAL HepG2 Assay for human E2F Transcription Factor 1 (AID 2282935); conditions: HepG2 Attagene cis-reporter, E2F reporter RNA transcripts; actives raise or lower the signal
Chain of Transcription factor E2F1 (Homo sapiens) (Q01094 whole entry, looked up): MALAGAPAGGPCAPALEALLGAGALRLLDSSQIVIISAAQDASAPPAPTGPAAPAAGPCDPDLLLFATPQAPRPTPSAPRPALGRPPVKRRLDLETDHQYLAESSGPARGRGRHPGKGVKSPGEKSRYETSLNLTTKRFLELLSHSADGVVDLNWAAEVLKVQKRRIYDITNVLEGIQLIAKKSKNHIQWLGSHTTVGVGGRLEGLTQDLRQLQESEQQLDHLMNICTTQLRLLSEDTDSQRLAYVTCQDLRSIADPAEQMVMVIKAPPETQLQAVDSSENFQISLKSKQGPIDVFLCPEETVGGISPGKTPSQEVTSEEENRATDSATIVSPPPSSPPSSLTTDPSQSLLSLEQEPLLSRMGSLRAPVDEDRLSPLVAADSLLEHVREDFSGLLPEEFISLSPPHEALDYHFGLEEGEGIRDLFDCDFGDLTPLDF
In short: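 Cis-element reporter mRNA induction in transiently transfected HepG2, 24 h exposure. Activity fitted in both directions relative to DMSO negative control.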

[11] = ATG_E_Box_CIS: Attagene CIS-FACTORIAL HepG2 Assay for human Enhancer Box (E-box) (AID 2282936); conditions: HepG2 E-box cis-reporter transcription, actives raise or lower the signal
In short: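 Cells: HepG2 (human liver), transient MRTU transfection. Exposure 24 h. RNA → oligo(dT) RT → PCR → 6-FAM label → HpaI → CE. Activity fitted both directions relative to DMSO.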

[12] = ATG_M_61_CIS: Attagene CIS-FACTORIAL HepG2 Assay for M61 Transcription Factor (Internal Marker) (AID 2282937); conditions: HepG2 Attagene CIS-FACTORIAL M61 internal marker reporter; actives raise or lower the signal
In short: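 Human liver HepG2, transient MRTU transfection (cis promoter elements), 24 h compound. Total RNA → oligo(dT) RT → PCR → FAM label → HpaI → CE. Internal background marker; bidirectional fitting, DMSO = baseline.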

[13] = ATG_EGR_CIS: Attagene CIS-FACTORIAL HepG2 Assay for human Early Growth Response 1 (EGR1) (AID 2282938); conditions: HepG2 Attagene CIS-FACTORIAL EGR reporter mRNA; actives raise or lower the signal
In short: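 Transient transfection of human HepG2 with multiple cis-regulated reporter units, chemical exposure 24 h, total RNA isolated. Reverse transcription, PCR, fluorescent labelling and capillary electrophoresis quantify reporter transcripts; activity fitted bidirectionally against DMSO.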

[14] = ATG_M_19_CIS: Attagene CIS-FACTORIAL HepG2 Assay for M19 Transcription Factor (Internal Marker) (AID 2282939); conditions: HepG2 Attagene CIS-FACTORIAL M19 internal marker reporter; actives raise or lower the signal
In short: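 Following a 24 h exposure, RNA from transfected HepG2 cells was reverse-transcribed, PCR-amplified with reporter-specific primers, end-labelled with 6-FAM and HpaI-digested before capillary separation. Values represent gain or loss versus DMSO.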

[15] = ATG_ERE_CIS: Attagene CIS-FACTORIAL HepG2 Assay for Estrogen Response Element (ERE) (AID 2282940); conditions: HepG2 ERE cis-reporter, Attagene RNA transcript; actives raise or lower the signal
In short: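 HepG2, transient cis-reporter units, 24 h exposure. RNA isolated, oligo(dT) RT, reporter-specific PCR, FAM extension, HpaI cut, CE detection. Gain/loss-of-signal vs DMSO.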

[16] = ATG_Ets_CIS: Attagene CIS-FACTORIAL HepG2 Assay for human Erythroblast Transformation Specific (ETS) (AID 2282941); conditions: HepG2 ETS cis-reporter transcription, actives raise or lower the signal
In short: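 Steps: transfect HepG2 with multiple reporter units; treat compound 24 h; isolate RNA, DNase-treat, reverse-transcribe; PCR-amplify, label with 6-FAM, digest with HpaI; separate by capillary electrophoresis. Activity fitted both directions versus DMSO.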

[17] = target: Hepatocyte nuclear factor 3-beta (Homo sapiens) (UniProt Q9Y261); assay: ATG_FoxA2_CIS: Attagene CIS-FACTORIAL HepG2 Assay for human Forkhead box A2 (FOXA2) (AID 2282942); conditions: HepG2 cis-reporter transcription factor activity, 24 h; actives raise or lower the signal
Chain of Hepatocyte nuclear factor 3-beta (Homo sapiens) (Q9Y261 whole entry, looked up): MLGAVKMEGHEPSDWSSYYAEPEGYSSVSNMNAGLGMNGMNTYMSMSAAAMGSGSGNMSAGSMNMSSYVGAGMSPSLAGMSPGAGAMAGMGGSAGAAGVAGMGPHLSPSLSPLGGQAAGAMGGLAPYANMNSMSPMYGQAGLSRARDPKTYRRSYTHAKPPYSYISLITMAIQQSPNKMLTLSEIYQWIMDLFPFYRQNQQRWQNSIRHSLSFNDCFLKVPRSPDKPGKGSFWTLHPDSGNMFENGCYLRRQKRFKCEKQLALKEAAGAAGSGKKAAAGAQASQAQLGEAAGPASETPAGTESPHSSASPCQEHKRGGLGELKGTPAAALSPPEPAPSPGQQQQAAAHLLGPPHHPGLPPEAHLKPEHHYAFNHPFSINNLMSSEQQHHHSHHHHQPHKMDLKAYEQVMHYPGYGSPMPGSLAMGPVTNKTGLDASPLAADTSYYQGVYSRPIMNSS
In short: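 Transient MRTU transfection of HepG2 liver cells; 24 h treatment; total RNA → oligo(dT) RT → PCR → FAM primer extension → HpaI cut → CE. Bidirectional fit vs DMSO.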

[18] = ATG_FoxO_CIS: Attagene CIS-FACTORIAL HepG2 Assay for human Forkhead box O (FoxO) (AID 2282943); conditions: HepG2 Attagene cis-reporter, FoxO element, mRNA; actives raise or lower the signal
In short: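 Endogenous transcription factor activity read from multiplexed cis-promoter reporter transcripts in transiently transfected HepG2, 24 h after dosing. Reporter RNA measured via RT-PCR plus capillary electrophoresis of FAM-labeled products; gain or loss relative to DMSO.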

[19] = ATG_GATA_CIS: Attagene CIS-FACTORIAL HepG2 Assay for human GATA Binding Protein (AID 2282944); conditions: HepG2 GATA cis-element reporter, Attagene multiplex mRNA; actives raise or lower the signal
In short: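 DMSO serves as negative control and baseline for bidirectional fitting of reporter mRNA changes. HepG2 cells bearing transiently transfected cis-promoter reporters were exposed 24 h; transcripts detected via RT-PCR and capillary electrophoresis.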

[20] = ATG_AP_2_CIS: Attagene CIS-FACTORIAL HepG2 Assay for human Activator Protein 2 (AP-2) (AID 2282932); conditions: HepG2 AP-2 cis-reporter, Attagene transcription factor profiling; actives raise or lower the signal
In short: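 HepG2, transient MRTU transfection, cis-regulated reporters; 24 h compound exposure; RNA isolated, RT-PCR, 6-FAM labelling, HpaI digest, CE fluorescence. DMSO = negative control/baseline, bidirectional fit.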

Measured: AC50

FC(F)(F)C(F)(F)C(F)(F)CC1CO1 (centres undefined)
inactive: [1] | [2] | [3] | [4] | [5] | [6] | [7] | [8] | [9] | [10] | [11] | [12] | [13] | [14] | [15] | [16] | [17] | [18] | [19]

CCN(CC)c1ccc(N=Nc2ccccc2)cc1
active: [1] 50 µM | [6] 5.68 µM | [7] 72.7 µM | [8] 78.8 µM | [11] 20.9 µM | [13] 12.3 µM | [17] 26.9 µM
inactive: [2] | [3] | [4] | [5] | [9] | [10] | [12] | [14] | [15] | [16] | [18] | [19]

C[Si](Cl)(Cl)CCC(F)(F)C(F)(F)C(F)(F)C(F)(F)C(F)(F)C(F)(F)F
inactive: [1] | [2] | [3] | [4] | [5] | [6] | [7] | [20] | [8] | [9] | [12] | [13] | [14] | [15] | [16] | [17] | [18] | [19]

C[C@]12CC[C@H]3C(=CCc4cc(O)ccc43)[C@@H]1CCC2=O
inactive: [2] | [3] | [4] | [5] | [6] | [7] | [8] | [9] | [11] | [12] | [13] | [14] | [16] | [17] | [18] | [19]
active: [1] 0.00143 µM

CC1=CC2C3C=CC(C3)C2C1C (centres undefined)
inactive: [1] | [2] | [4] | [5] | [6] | [7] | [8] | [9] | [11] | [12] | [13] | [14] | [16] | [17] | [18] | [19]
active: [3] 100 µM

Cc1ccc(S(=O)(=O)C(I)I)cc1
active: [2] 8.93 µM | [6] 27.5 µM | [7] 51.7 µM | [9] 8.88 µM | [11] 24.3 µM | [16] 8.59 µM | [17] 43.7 µM | [18] 5.14 µM | [19] 8.85 µM
inactive: [1] | [3] | [4] | [5] | [8] | [10] | [12] | [13] | [15]

CN(C(=O)C(F)(F)C(F)(F)C(F)(F)F)[Si](C)(C)C
inactive: [1] | [2] | [3] | [4] | [5] | [6] | [7] | [8] | [9] | [10] | [11] | [12] | [13] | [14] | [16] | [17] | [18] | [19]

O=S(=O)(Cl)C(F)(F)C(F)(F)C(F)(F)C(F)(F)C(F)(F)C(F)(F)C(F)(F)C(F)(F)F
active: [7] 57.3 µM
inactive: [1] | [2] | [3] | [4] | [5] | [6] | [8] | [9] | [10] | [11] | [12] | [13] | [14] | [16] | [17] | [18] | [19]
